Consider three molecules from PubChem BioAssay (EPA / NIEHS).

Activity calls are given as the source filed them. The calls were made as follows: active = hit-call score of the fitted dose curve at least 0.9, where 1 is the maximum; inactive = score below 0.9.

Settings in all cases: mRNA level, 48 h; actives raise or lower the signal
Read-out in assay [1]: Insulin-like growth factor-binding protein 1 (IGFBP1), IGFBP1 (gene 3484)
Briefly: LTEA_HepaRG_IGFBP1: Life Technologies and Expression Analysis (LTEA) Assay for Insulin-like growth factor-binding protein 1 (IGFBP1) using HepaRG (AID 2283508). The essentials: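 Read-out is qRT-PCR transcript level normalized to three housekeeping genes, fitted in both directions against 0.5% DMSO. Differentiated HepaRG cells received eight half-log concentrations (top 100 uM) in duplicate for 48 h in serum-free induction medium.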

Read-out in assay [2]: Interleukin 6 (IL6), IL6 (gene 3569)
As to the kind of experiment: LTEA_HepaRG_IL6: Life Technologies and Expression Analysis (LTEA) Assay for Interleukin 6 (IL6) using HepaRG (AID 2283509). The gist of the method: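 Changes in IL6 mRNA, up or down relative to 0.5% DMSO controls, were derived from concentration-response curves in human HepaRG cells treated for 48 h at up to 100 uM, with ACTB, GAPDH and POLR2A as normalizers.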

Read-out in assay [3]: Interleukin 6 Receptor (IL6R), IL6R (gene 3570)
Briefly: LTEA_HepaRG_IL6R: Life Technologies and Expression Analysis (LTEA) Assay for Interleukin 6 Receptor (IL6R) using HepaRG (AID 2283510). The gist of the method: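 In this HepaRG screen, test chemicals act on cells for 48 h at up to 100 uM (eight half-log points, duplicate wells). IL6R expression is quantified by qRT-PCR after normalization to ACTB, GAPDH and POLR2A, with DMSO as baseline.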

Read-out in assay [4]: Potassium channel subfamily K member 1 (KCNK1), KCNK1 (gene 3775)
Briefly: LTEA_HepaRG_KCNK1: Life Technologies and Expression Analysis (LTEA) Assay for Potassium channel subfamily K member 1 (KCNK1) using HepaRG (AID 2283511). The gist of the method:
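Human HepaRG cultures receive test chemicals for 48 h in 0.5% DMSO, top concentration 100 uM with half-log dilutions. Induction or suppression of KCNK1 mRNA relative to DMSO is derived by bidirectional fitting of qRT-PCR data.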

Read-out in assay [5]: Keratin 19 (KRT19), KRT19 (gene 3880)
As to the kind of experiment: LTEA_HepaRG_KRT19: Life Technologies and Expression Analysis (LTEA) Assay for Keratin 19 (KRT19) using HepaRG (AID 2283512). The gist of the method: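 KRT19 transcript measured by TaqMan qRT-PCR, referenced to three housekeeping genes, after HepaRG cells received test chemicals for 48 h. Eight half-log concentrations, top 100 uM, 0.5% DMSO vehicle; increases and decreases both fitted.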

Read-out in assay [6]: JUN Transcription Factor, JUN (gene 3725)
Briefly: LTEA_HepaRG_JUN: Life Technologies and Expression Analysis (LTEA) Assay for JUN Transcription Factor using HepaRG (AID 2283513). The gist of the method: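 Gene-expression endpoint: JUN mRNA (qRT-PCR, normalized to three reference genes) in HepaRG cultures treated 48 h with chemicals, duplicate wells, 100 uM maximum with half-log dilutions; bidirectional fitting relative to 0.5% DMSO.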

Read-out in assay [7]: Lipase C (LIPC), LIPC (gene 3990)
Briefly: LTEA_HepaRG_LIPC: Life Technologies and Expression Analysis (LTEA) Assay for Lipase C (LIPC) using HepaRG (AID 2283514). The essentials:
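In this multiplexed gene-expression screen, human HepaRG cultures received test chemicals for 48 h across eight concentrations with 100 uM highest, in duplicate. Values reflect LIPC mRNA induction or suppression versus DMSO vehicle, from normalized qRT-PCR.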

Read-out in assay [8]: MicroRNA 122 (MIR122), gene 406906
As to the kind of experiment: LTEA_HepaRG_MIR122: Life Technologies and Expression Analysis (LTEA) Assay for MicroRNA 122 (MIR122) using HepaRG (AID 2283516). Also: the transcript read is the microRNA miR-122. The essentials:
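Changes in transcript abundance, up or down relative to 0.5% DMSO vehicle, were scored after 48 h chemical treatment of HepaRG cells (maximum 100 uM). Quantification used TaqMan qRT-PCR normalized to housekeeping genes.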

Read-out in assay [9]: matrix metalloproteinase-10 (MMP10), MMP10 (gene 4319)
As to the kind of experiment: LTEA_HepaRG_MMP10: Life Technologies and Expression Analysis (LTEA) Assay for matrix metalloproteinase-10 (MMP10) using HepaRG (AID 2283517). The essentials:
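In differentiated HepaRG cultures kept in 0.5% DMSO, test chemicals act for 48 h over an eight-point range with a top dose of 100 uM. Expression is then quantified by TaqMan RT-PCR against ACTB, GAPDH and POLR2A.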

Read-out in another assay: MYC, MYC (gene 4609)
Briefly: LTEA_HepaRG_MYC: Life Technologies and Expression Analysis (LTEA) Assay for MYC using HepaRG (AID 2283518). The gist of the method: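 MYC transcript changes, up or down relative to 0.5% DMSO, from TaqMan qRT-PCR normalized to three housekeeping genes. Human HepaRG cultures received chemicals for 48 h at eight half-log concentrations up to 100 uM, in duplicate.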

Read-out in assay [10]: matrix metalloproteinase-3 (MMP3), MMP3 (gene 4314)
Briefly: LTEA_HepaRG_MMP3: Life Technologies and Expression Analysis (LTEA) Assay for matrix metalloproteinase-3 (MMP3) using HepaRG (AID 2283519). The essentials: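 Human liver HepaRG cultures received chemicals (top concentration 100 uM, 0.5% DMSO) for 48 h in duplicate. MMP3 mRNA induction or loss was then assessed via TaqMan qRT-PCR with housekeeping-gene normalisation.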

Read-out in assay [11]: Paternally Expressed 10 (PEG10), PEG10 (gene 23089)
Briefly: LTEA_HepaRG_PEG10: Life Technologies and Expression Analysis (LTEA) Assay for Paternally Expressed 10 (PEG10) using HepaRG (AID 2283520). The essentials:
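After 48 h exposure of differentiated HepaRG cells (0.5% DMSO vehicle, eight concentrations up to 100 uM, duplicates), PEG10 mRNA was measured by TaqMan qRT-PCR. Values were normalised to endogenous control genes and analysed bidirectionally against vehicle.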

Read-out in assay [12]: Protein phosphatase 2A (PPP2R4), PTPA (gene 5524)
As to the kind of experiment: LTEA_HepaRG_PPP2R4: Life Technologies and Expression Analysis (LTEA) Assay for Protein phosphatase 2A (PPP2R4) using HepaRG (AID 2283522). The essentials:
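Using HepaRG cultures maintained in 0.5% DMSO, chemicals are tested 48 h at up to 100 uM in duplicate. Induction or suppression of PPP2R4 mRNA, measured by qRT-PCR, is fitted bidirectionally against the vehicle baseline.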

Read-out in assay [13]: Phosphatase and tensin (PTEN), PTEN (gene 5728)
Briefly: LTEA_HepaRG_PTEN: Life Technologies and Expression Analysis (LTEA) Assay for Phosphatase and tensin (PTEN) using HepaRG (AID 2283523). The essentials:
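Expression of PTEN is quantified in the human liver line HepaRG following two days of dosing (top concentration 100 uM, half-log dilutions, 0.5% DMSO). Values derive from bidirectional curve fitting relative to DMSO controls.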

Read-out in assay [14]: solute carrier (SLC22A1), SLC22A1 (gene 6580)
Briefly: LTEA_HepaRG_SLC22A1: Life Technologies and Expression Analysis (LTEA) Assay for solute carrier (SLC22A1) using HepaRG (AID 2283524). The gist of the method: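 Transcript induction or suppression of SLC22A1 in human HepaRG cultures is scored after 48 h chemical treatment, with DMSO (0.5%) as baseline for bidirectional fitting. Concentrations span eight half-log points topping at 100 uM.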

Read-out in assay [15]: Pyruvate Dehydrogenase Kinase 4 (PDK4), PDK4 (gene 5166)
As to the kind of experiment: LTEA_HepaRG_PDK4: Life Technologies and Expression Analysis (LTEA) Assay for Pyruvate Dehydrogenase Kinase 4 (PDK4) using HepaRG (AID 2283525). The essentials:
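Eight-point, half-log concentration series (max 100 uM, 0.5% DMSO) applied to differentiated HepaRG cells for 48 h in duplicate. Endpoint: PDK4 mRNA induction or repression by qRT-PCR against DMSO baseline.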

Read-out in assay [16]: NAD(P)H dehydrogenase [quinone] 1 (NQO1), NQO1 (gene 1728)
As to the kind of experiment: LTEA_HepaRG_NQO1: Life Technologies and Expression Analysis (LTEA) Assay for NAD(P)H dehydrogenase [quinone] 1 (NQO1) using HepaRG (AID 2283526). The gist of the method:
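In this assay, gene expression is read by qRT-PCR after 48 h exposure of HepaRG cells to eight concentrations (max 100 uM, half-log) in 0.5% DMSO. Each chemical runs in duplicate, and activity is scored relative to vehicle.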

Read-out in assay [17]: Nuclear factor erythroid 2-related factor 2 (Homo sapiens) (UniProt Q16236)
As to the kind of experiment: LTEA_HepaRG_NFE2L2: Life Technologies and Expression Analysis (LTEA) Assay for Nuclear factor erythroid 2-related factor 2 (NFE2L2) Transcription Factor using HepaRG (AID 2283527).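 Also: TaqMan qRT-PCR transcript level normalised to ACTB GAPDH and POLR2A housekeeping genes.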 The gist of the method: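 Human liver HepaRG line treated in duplicate for 48 h with an eight-point series topping at 100 uM. Gene expression of NFE2L2 by qRT-PCR, bidirectionally fitted against the vehicle control.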

Read-out in assay [18]: Lipoprotein lipase (LPL), LPL (gene 4023)
As to the kind of experiment: LTEA_HepaRG_LPL: Life Technologies and Expression Analysis (LTEA) Assay for Lipoprotein lipase (LPL) using HepaRG (AID 2283515). The essentials: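 Concentration-response testing used half-log steps from 100 uM in 0.5% DMSO on human HepaRG cells, 48 h, duplicate wells. Phenobarbital 1 mM served as induction control; LPL mRNA was normalized to ACTB, GAPDH, POLR2A.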

Nuclear factor erythroid 2-related factor 2 (Homo sapiens), sequence (Q16236 whole entry, looked up): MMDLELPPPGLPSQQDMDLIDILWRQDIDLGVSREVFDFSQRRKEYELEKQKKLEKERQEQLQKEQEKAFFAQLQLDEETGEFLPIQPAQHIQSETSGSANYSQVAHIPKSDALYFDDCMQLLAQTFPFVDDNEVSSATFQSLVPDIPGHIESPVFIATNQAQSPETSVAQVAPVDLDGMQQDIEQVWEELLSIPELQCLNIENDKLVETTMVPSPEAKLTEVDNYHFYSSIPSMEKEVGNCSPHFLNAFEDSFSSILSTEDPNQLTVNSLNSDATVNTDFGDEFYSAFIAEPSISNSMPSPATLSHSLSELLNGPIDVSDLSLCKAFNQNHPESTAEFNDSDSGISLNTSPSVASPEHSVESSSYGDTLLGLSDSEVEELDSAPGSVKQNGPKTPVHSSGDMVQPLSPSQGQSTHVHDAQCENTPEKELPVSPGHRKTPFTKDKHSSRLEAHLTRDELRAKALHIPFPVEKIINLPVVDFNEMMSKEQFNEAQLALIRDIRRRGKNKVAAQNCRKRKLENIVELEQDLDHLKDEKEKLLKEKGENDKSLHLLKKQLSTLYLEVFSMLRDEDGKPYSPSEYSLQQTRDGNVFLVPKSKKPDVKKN

`CCCCOC(=O)[C@@H](C)Oc1ccc(Oc2ccc(C#N)cc2F)cc1`: the result in assay [1], in assay [2], in [3], in assay [4], in assay [5] and in assay [6] was inactive. For the same molecule, the outcome in [7] was “inactive”; in assay [8], “inactive”; in [9], “inactive”; in the assay with MYC, MYC (gene 4609), “inactive”; in assay [10], “inactive”; in [11] it was “inactive”. Further, the molecule was called inactive in [12], in assay [13], in [14], in assay [16] and in [17]. In addition, in [15], the AC50 was 49.8 µM (active).
With `CCOC(=O)CC(SP(=O)(OC)OC)C(=O)OCC` (stereo unspecified), the call in [1], in assay [2], in assay [3], in assay [4], in assay [5] and in assay [6] was inactive. Besides, the outcome in assay [7] is “inactive”; in assay [18] it was “inactive”; in assay [8], “inactive”; in assay [9], “inactive”; with MYC, MYC (gene 4609) it was “inactive”; in assay [10], “inactive”. Besides, the molecule was called inactive in assay [11], in assay [12], in assay [13], in [14], in [16] and in assay [17]. Also, in [15], the AC50 is 22 µM (active).
On to `COP(=O)(NC(C)=O)SC` (stereo unspecified), for which the call in [1], in assay [2], in assay [3], in assay [4], in assay [5] and in assay [6] was inactive. For the same molecule, the outcome is “inactive” in assay [7]; “inactive” in assay [18]; “inactive” in assay [8]; “inactive” in [9]; “inactive” with MYC, MYC (gene 4609); “inactive” in assay [10]. Further, the molecule was called inactive in [11], in assay [12], in [13], in assay [14], in assay [15] and in assay [16]. In addition, the molecule was called inactive in [17].
